# Hits are enriched below; roughly 3.3% of the tested compounds scored in any of these assays.
# BRCT PPI green: qHTS Assay for Inhibitors of BRCT-Phosphoprotein Interaction (Green Fluorophore) | BRCA1 BRCT-phosphopeptide binding, green fluorescence polarization | Potency, µM (series often up to 76.9 µM), inactives show at the top dose activity change, negative = inhibition, actives largely listed as inhibitors | hit rate 0.05% among 75,000 | AID 875, 2007;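 further: potency means the concentration at half of the fitted maximal effect; plate controls were peptide without protein for full effect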
#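 Fluorescence polarization: His-tagged BRCT (~35 kDa BRCA1 C-terminus, 250 nM) bound to 100 nM fluorescein-labeled phosphorylated 10-aa BACH1 peptide, pH 7.3 phosphate buffer with DTT and Tween 20. Compounds incubated 12 min at room temperature; inhibition read as lowered polarization.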
# Hsp90 Hop PPI: qHTS Assay for Disrupters of an Hsp90 Co-Chaperone Interaction; Hsp90 C-terminal peptide / TPR2A (Hop) interaction, human; Potency, µM (series often up to 57 µM), for inactives: top-dose activity change, negative = inhibition; AlphaScreen TPR2A-His6 binding biotin-Hsp90 C-terminal peptide; AID 595, 2007; hit rate 0.44% among 71,000; active means well fitted curve in either direction with a large enough effect; inconclusive means small, poorly fitted or top-dose-only effect, or another doubt; further: potency means the concentration at half of the fitted maximal effect; on the % scale 0 is the no-effect control and ±100 the full control effect
# TSHR agonist: qHTS Assay for Agonists of the Thyroid Stimulating Hormone Receptor | Thyrotropin receptor (Homo sapiens), P16473 | HEK293-CNG-TSHR cells (CNG channel as cAMP sensor), membrane potential dye, cAMP | Potency, µM (highest dose often 57.1 µM), for inactives: at the highest dose activation, most hits filed as activators | hit rate 0.48% among 73,000 | AID 926, 2007; active means well fitted activation curve with a large enough effect in the main read-out, with a control signal flat, not every such curve was filed as active; inconclusive means small, poorly fitted or top-dose-only effect, or a change in a side signal; inactive means no such curve, though single readings can be large or run the other way; % of control where 0% means no effect;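 further: the control signal comes from parental cells without the receptor; potency means the concentration at half of the fitted maximal effect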
#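 HEK 293 cells stably expressing TSHR and a cAMP-gated CNG channel; parental CNG-only cells as counterscreen. Cells preloaded 60 min with membrane potential dye plus 100 uM RO 20-1724, then compound 30 min; fluorescence read at 590 nm.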
# TsaE inh: qHTS Assay for Inhibitors of YjeE; purified YjeE enzyme, qHTS inhibition assay; Potency, µM; hit rate 0.05% among 71,000; AID 605, 2007
#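 Fluorescence polarization of a BODIPY Texas Red–ADP probe (2 uM) bound to purified YjeE (10 uM) was read after 15 min room-temperature incubation with compounds. Loss of polarization marks inhibitors; ADP serves as titrated control.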
# BRCT PPI red: qHTS Assay for Inhibitors of BRCT-Phosphoprotein Interaction (Red Fluorophore); BRCT-phosphopeptide binding, red fluorescence polarization; Breast cancer type 1 susceptibility protein (Homo sapiens), P38398; hit rate 0.03% among 75,000; Potency, µM (highest dose often 76.9 µM), for inactives: at the highest dose activity change, negative = inhibition, actives largely listed as inhibitors; further: on the % scale 0 is the no-effect control and ±100 the full control effect
#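 Rhodamine-labelled pBACH1 10-mer (100 nM) bound to BRCT domain (100 nM) at pH 7.3; compounds incubated 12 min room temperature, polarization read. Free peptide defines full inhibition; unlabelled decapeptide titrated as control.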
# HEK293 cAMP ctrl: qHTS Assay for Agonists of the Thyroid Stimulating Hormone Receptor: Activators of Intracellular cAMP Concentrations in Parental HEK 293 | Potency, µM (titrated, usually from 57.1 µM), without a hit: top-dose activation, actives largely listed as activators | hit rate 2.5% among 73,000 | AID 938, 2007 | parental HEK293 CNG cAMP sensor, membrane potential fluorescence; further: potency means the concentration at half of the fitted maximal effect; % of control where 0% means no effect; nearly all actives have a fitted effect of over 55% in size
#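 Parental HEK 293 cells stably expressing a cAMP-gated CNG channel were loaded with membrane potential dye containing 100 uM RO 20-1724 for 60 min. Compound added for 30 min; depolarization read as fluorescence intensity at 590 nm.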
# * marks the source's active call; other numbers are inactive results; i = inactive; ? = inconclusive; nt = not tested or not shown; [ ] = remark or other dose. Unless noted, the call rests on the fitted dose curve; in most records, active means well fitted curve in the direction sought with a large enough effect; inconclusive means small, poorly fitted or top-dose-only effect, or another doubt; inactive means no such curve, though single readings can be large; an effect the other way counts as inactive or inconclusive.
SMILES,BRCT PPI green,Hsp90 Hop PPI,TSHR agonist,TsaE inh,BRCT PPI red,HEK293 cAMP ctrl
Clc1c(CSc2nc3ccccc3o2)nc2sccn12,1.0%,-1.7%,?,i,-2.5%,31.6µM*
COc1cccc(NC(=O)c2ccccc2-c2nc(-c3cccc(C)c3)no2)c1,-2.2%,5.8%,?,i,0.2%,15.8µM*
O=C(O)[C@@H]1CCCN1Cc1c[nH]c2ccccc12,-0.7%[15.4 µM],0.8%[11 µM],-1.1%[11.4 µM],i,0.8%[15.4 µM],5.1%[11.4 µM]
COc1ccc2[nH]c(=O)c(CN(C(C)=O)c3cccc(C)c3)cc2c1,-1.6%,-4.0%,-0.5%,i,0.1%,7.4%
COc1ccc(CCNc2oc(Cc3cccc4ccccc34)nc2C#N)cc1OC,3.0%,?,20µM*,i,-0.2%,22.7%
O=C(O)CSc1nnc(CNc2ccc(Cl)cc2)n1Cc1ccccc1,2.3%,-3.0%,?,i,-0.7%,31.6µM*
Cc1cc(=O)oc2c(C)c(OCC(=O)N(C)C)ccc12,-0.1%,1.5%,-15.6%,i,0.2%,-4.6%
Cc1ccc(C)c(N2C(=O)CC(N3CCN(Cc4ccc5c(c4)OCO5)CC3)C2=O)c1 (configuration not stated),-1.2%,-4.6%[11 µM],15.3%[11.4 µM],i,-1.6%,10.0%[11.4 µM]
C/C(CCN1CCc2nc(-c3ccccc3)c(-c3ccccc3)cc2C1)=N\O[C@@H](C)CN1CCCCc2nc(C)c(C)cc21,0.0%[15.4 µM],nt,3.6%[11.4 µM],nt,0.4%[15.4 µM],7.9%[11.4 µM]
O=C(NC1CCCCCC1)c1cc(S(=O)(=O)N2CCOCC2)ccc1N1CCCCC1,0.2%,0.4%,?,i,-0.7%,25.1µM*
Cc1cc2c(c(=O)n1C1CC1)C(c1cccc(Cl)c1)C(C#N)=C(N)O2 (configuration not stated),-0.7%,1.0%,?,i,-0.7%,3.16µM*
Cc1cccc(-c2nc(C#N)c(N3CCCCCC3)o2)c1,-4.1%,?,25.1µM*,i,-1.2%,23.4%
COc1ccc(Oc2ncc3nc(C)c(=O)n(CCc4ccccc4)c3n2)cc1,-1.7%,-9.2%,?,i,0.2%,?
Cc1c(C(=O)OCCN2CCCCC2)oc2ccccc12,-2.2%,0.6%,nt,i,-0.2%,26.8%
CC(C)NC(=O)c1ccccc1-c1nc(-c2ccccc2Cl)no1,-1.2%,1.6%,?,i,1.9%,?
C=CCn1c(SCC(=O)c2cccs2)nc2sc(CC)cc2c1=O,-1.0%,11.4%,?,i,0.7%,15.8µM*
Cc1ccc(-c2nnc3n2N=C(c2ccccc2)CS3)cc1,-2.1%,-0.3%,7.9%,i,-1.7%,-3.7%
O=C(NC1c2ccccc2-c2ccccc21)N1CCCCC1,-1.1%,-3.8%[11 µM],?,i,0.2%,3.16µM*
Cc1nnc(C)n1/N=C/c1cc(Br)ccc1O,-0.8%,nt,-6.7%,nt,-0.9%,-21.3%
[N-]=[N+]=N[C@@H]1[C@H](O)[C@H](CO)O[C@@H]1n1cnc2c(N)ncnc21,0.1%[15.4 µM],-0.9%[11 µM],-0.1%[11.4 µM],i,0.2%[15.4 µM],0.5%[11.4 µM]
CC(C)COc1ccc(C(=O)N(Cc2ccco2)C2CCS(=O)(=O)C2)cc1 (configuration not stated),-0.7%,-6.0%,nt,i,0.8%,18.1%
Cc1cc(C)n(-c2nc3ccccc3nc2N2CCCCCC2)n1,2.0%,?,?,i,0.4%,20µM*
Oc1c(CN2CCN(c3ccccc3)CC2)cc(Br)c2cccnc12,-2.0%[15.4 µM],-13.9%[11 µM],-9.7%[11.4 µM],i,-0.3%[15.4 µM],-0.3%[11.4 µM]
CN(C)c1ncc2nc(-c3ccc(Cl)cc3)c(=O)n(Cc3cccs3)c2n1,-2.5%,?,-0.8%,i,-1.5%,-2.9%
COc1cccc(-c2nc(CS(=O)(=O)CC(=O)NCc3ccccc3)c(C)o2)c1,-1.4%,-1.7%,?,i,-0.1%,?

# Source: PubChem BioAssay
